Measurements published in the supplement of paper PMC6555819.

The sequences below were run on FXR:RXRa (NR concentration 270 nM, RXRa partner concentration 90 nM) (assay: PBM binding z-score (relative to random genomic background probes); higher = stronger binding; sequences stand for … in GC…GCGATTGACAGCGTAGAATGAAGG).
How it was run: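 Scanned fluorescence from custom Agilent 4×180K protein-binding microarrays was regression-normalized. Binding z-scores use random background probes as reference. Ligand-free nuclear receptor dimers were incubated on the arrays for 1 h and detected with antibodies against each partner (one per run).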

Sequence	PBM binding z-score
CAAACTAGGTTAAGAGGTCAAAGTCCGCTTCCCG	5.61
CGTCCAAGGTCAGCAGGTCCGTGAAAGCGACGTG	4.81
CGTCATAGTTCAACTAAGGTAACGTAAAGCACGC	3.55
ACCTCTAGGTAAAAGTTCAGTGAATCCCGAGGAT	0.332
GCATATAGGTAATACAAGGTGAAAGCCCGATTGT	1.68
CGAACTAGGTCATTGACAGTACAGTGAATAGTAA	4.63
AGTCAAAGTTCATTAGGTAACGTAAGATTCAGCT	5.94
TCTTGTAGATCAACCGGAGGTTAAGAAAGATCGA	0.397
CGAACTAGGTCAGAACAGGCCAGTGAAGGATGAT	1.1
ATCTCTAGGTAAGACTCAGTTCAGTTAAGAACGC	0.593
AGAATGAGCTTACCAAAGATCAGGGAAACGCTTG	-0.649
GATACAGGATCAAGGCCAGAGTACGCGTATTGAT	-0.429
CGAACTAGGTCAGAACAGGACTGTGAAGGATGAT	0.728
GCTGCTAGGGCAACTGATGGTCAGCTAAAGCTCG	-0.599
CTCGAAAGGTCGTGCTCGGGTGAGTATACCAAAC	5.24
GCTTGTAGATCAAGGTTAAGACAGACTAAGCTAA	0.188
TCTATTAGCTGATTAGGGCAACCGAAACAGCGGA	0.113
ACTTACGGGTCAAAGAGGTTATAGCACGCGTATA	6.96
TCTAGTTGGTCAAAGGACACACACTCGAAATGCG	1.06
GCTGCTAGCTCAGGTTGGTCAGCTAACGGGTACG	-0.68
GCTGCTAGGTCAACTGATGGGCAGCTAAAGCTCG	3.7
CGGACTGGGGCATAAGGTTACCATAAGCCAGCCC	0.339
